As a reminder, the inhibition is the relative decrease from the control value, in per cent.

Solute carrier family 2, facilitated glucose transporter member 1 (Homo sapiens), sequence (P11166 whole entry): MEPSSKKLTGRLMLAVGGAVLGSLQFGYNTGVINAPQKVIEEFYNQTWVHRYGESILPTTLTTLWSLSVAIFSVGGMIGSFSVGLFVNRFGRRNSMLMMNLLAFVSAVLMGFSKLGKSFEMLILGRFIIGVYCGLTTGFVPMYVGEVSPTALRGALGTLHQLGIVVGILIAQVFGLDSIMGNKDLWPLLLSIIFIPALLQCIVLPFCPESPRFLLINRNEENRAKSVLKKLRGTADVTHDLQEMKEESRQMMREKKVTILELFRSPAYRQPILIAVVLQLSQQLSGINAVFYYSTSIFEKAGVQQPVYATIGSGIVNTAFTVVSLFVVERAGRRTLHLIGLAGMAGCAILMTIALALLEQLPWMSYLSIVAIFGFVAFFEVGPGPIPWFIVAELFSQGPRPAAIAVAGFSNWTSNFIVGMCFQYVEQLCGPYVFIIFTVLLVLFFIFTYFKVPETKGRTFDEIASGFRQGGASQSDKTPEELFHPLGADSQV

The assay addresses Solute carrier family 2, facilitated glucose transporter member 1 (Homo sapiens) (UniProt P11166). In words: ST_JUDE_LEISH: Cytotoxicity at 2uM final concentration against transgenic Leishmania Mexicana promastigotes LmGLUT1 that are glucose transport deficient and complemented with the human glucose transporter GLUT1. Activity is measured by DNA content using SYBR green in vitro. The format is functional.
With `Cc1c(S(=O)(=O)Nc2cccc(CCN3CCCCC3CCN3CCCC3)c2)sc2ccc(Cl)cc12` (stereo not given), the inhibition was -1.39%.
For `Cc1ccc(C(=O)Nc2ccc(OC3CCN(CCC(C)C)C3)c(Cl)c2)cc1` (stereo not given), the inhibition worked out at 3.79%.
In the case of `Cc1cccc2nc(-c3ccc(-c4ccc(NC(=O)C(=O)c5cccn5C)cc4)cc3)[nH]c12`, the inhibition is 5.06%.
With `CCCCNC(=O)c1cc(CNC2CCCCC2)ccc1-c1cccc(CNCc2ccc(-c3ccccc3)cc2)c1`, the inhibition came out at 5.94%.
As to `COc1cc(/C=C/C(=O)NC2CCC(N3CCC(c4ccccc4C)CC3)CC2)cc(OC)c1` (stereo not given), the inhibition was -0.75%.
The result for `CCCCNc1cc(C)nc(NCc2ccccc2)n1` reads 22.1%; that for `Cc1cc(CNC(=O)c2ccc(-c3ccc(-c4nc5cc(C(F)(F)F)ccc5[nH]4)s3)cc2)on1`, 4.04%; that for `CC(C)(C)c1ccc(Cn2c(=N)n(CC(=O)c3ccc(-c4ccccc4)cc3)c3ccccc32)cc1`, 0.71%.
As for `Cc1ccc(C)c2sc(N(CCCn3ccnc3)C(=O)c3ccco3)nc12`, the inhibition turned out to be 4.42%.
As for `CCCc1cc(C(=O)N[C@@H](Cc2ccccc2)[C@H](O)CNC(C)(C)c2cccc(OC)c2)c(F)c(N2CCCC2=O)c1`, the inhibition worked out at 9.67%.
For the molecule `O=C(Nc1cccc(C2=NCCCN2)c1)Nc1cccc(C2=NCCCN2)c1`, the inhibition came to 2.31%.
As for `CC(C)(C)OC(=O)NCc1ccc(Nc2nnc(-c3cccc(C(=O)NCCC(c4ccccc4)c4ccccc4)c3)o2)cc1`, the inhibition is 8.74%.
The result for `CN(C)CCNCc1ccc(-c2ccc3c(Nc4ccc(Oc5ccccc5)cc4)ccnc3c2)o1` reads -1.6%; that for `Cc1occc1C(=O)Nc1nc(-c2ccccn2)nc2ccsc12`, 78.6%; that for `CN(C)CC1CCCN1Cc1ccccc1-c1cnn(C)c(=O)c1Oc1ccc(F)cc1` (stereo not given), 5.23%.
Consider `O=C(/C=C/c1ccc(Cl)cc1)NCCCCCN1CCCN(C(=O)Nc2ccc(F)c(Cl)c2)CC1`, for which the inhibition turned out to be 5.5%.
For `Nc1ncnc2cc(-c3cccc(NC(=O)Nc4ccccc4)c3)sc12`, the inhibition worked out at 3.48%.
`O=C(NC1CCN(Cc2cccc(C(F)(F)F)c2)CC1)c1ccc(-c2cccc(C(F)(F)F)c2)s1`: the inhibition amounted to 6.34%.
In the case of `Nc1c2c(nc3ccc(NC(=O)CCCc4ccccc4)cc13)CCCC2`, the inhibition worked out at 1.07%.
`O=C(CN1CCN(S(=O)(=O)C=Cc2ccccc2)CC1)Nc1cc(C(F)(F)F)ccc1Cl`: the inhibition is 9.54%.
For the molecule `O=C(Nc1ccc(Cl)cc1)Nc1ccc2c(c1)N1CCN=C1S2`, the inhibition was -0.81%.
On to `O=C(CCc1ccccc1)NC(c1ccc(Cl)cc1)c1ccc2cccnc2c1O` (stereo not given), for which the inhibition is -0.41%.
The result for `CCN(CC)CCN(Cc1ccc(-c2ccc(C(F)(F)F)cc2)cc1)C(=O)Cn1c(CCc2cccc(F)c2F)nc(=O)c2ccc(F)cc21` reads 2.25%; that for `O=C(C=Cc1ccc(Cl)c(Cl)c1)NCCCCCN1CCC(CCCNC(=O)c2ccc3c(c2)OCO3)CC1`, 4.5%.
The result for `COc1cc(OC)c2c(C)cc(NCCCN3CCOCC3)nc2c1` reads 1.92%.
Regarding `O=C(/C=C/C=C/c1ccccc1)NCCCCCN1CCC(c2c[nH]c3ccccc23)CC1`, the inhibition turned out to be 3.2%.
As to `CCN(CCCN1CCCCC1)c1cc(C)nc(Nc2cccc(C(F)(F)F)c2C)n1`, the inhibition was -0.36%.
As for `NC(=O)c1ccccc1OCC(=O)Nc1ccc(-c2cccc(-c3nc4cc(C(F)(F)F)ccc4[nH]3)c2)cc1`, the inhibition is 2.52%.
Take `O=C(Nc1ccc(Cl)cc1F)NC1CCN(CCCCCNC(=O)C2CC2c2ccc(Cl)c(Cl)c2)CC1` (stereo not given): the inhibition worked out at 1.08%.
The result for `CC(C)C[C@@H](NC(=O)NC1CCC(CCN2C3CCC2CC(OC(=O)C(CO)c2ccccc2)C3)CC1)C(O)(c1ccccc1)c1ccccc1` (stereo not given in full) reads 3.28%.
`CCCN(Cc1nnc(-c2cccs2)o1)C(=O)C1COc2ccccc2O1` (stereo not given): the inhibition is 1.59%.
On to `COc1cccc(C(=O)NC(c2ccccc2OC)c2cc(Cl)c3cccnc3c2O)c1` (stereo not given), for which the inhibition was -1.87%.
Regarding `COc1ccc(NC(=O)/C=C/c2ccccc2Cl)cc1OCCN1CCC(N2CCN(C)CC2)CC1`, the inhibition was 4.65%.
The result for `Cc1ccc(-c2nnc(Nc3ccc(C(=O)N4CCCCC4)cc3)c3ccccc23)cc1S(=O)(=O)NCC1CCCO1` (stereo not given) reads 4.15%; that for `CC(O)C1CCCCN1C(=O)c1ccc(-c2ccc(-c3nc4cc(F)ccc4[nH]3)cc2)cc1` (stereo not given), 3.95%.
In the case of `CCCNCc1ccc(-c2ccc(CN(Cc3ccc4c(c3)OCO4)C(=O)Cc3cccnc3)cc2)nc1`, the inhibition was found to be 23.9%.
The result for `COc1ccc(CCCON2C(=N)N=C(N)NC2(C)C)cc1` reads 16.7%; that for `Cc1ccc(C)c(NC(=O)Nc2ccc(C)c(-c3ccc(C(=O)Nc4ccncc4)cc3)c2)c1`, 6.08%; that for `COc1cc(C2=NN(S(=O)(=O)c3c(C)cc(C)cc3C)CCCC2)ccc1Cl`, 4.03%.
In the case of `CCCCc1ccc(-c2ccc(-c3c(C)[nH]c(C)c(Br)c3=O)cn2)cc1`, the inhibition was determined as 2.88%.

These data come from ChEMBL document CHEMBL3433997, “St. Jude Leishmania screening dataset” (2016).
